In PubChem BioAssay (NCI):
About 79,000 compounds went through this panel and 15% of them were active in at least one assay; those are over-represented in the sample as a whole. Active and inactive are the calls of the source. Cut-off read from the data, not from the text of the source: active = growth inhibition above about 70%; inactive = the rest.

Columns and labels:
[1] = NCI Yeast Anticancer Drug Screen. Data for the mlh1 strain (AID 171);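 note: 0% = growth of vehicle-treated control cultures of the same strain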; conditions: S. cerevisiae mlh1 strain growth inhibition, hits give high values
Procedure, shortened: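 Here the genetically defined yeast mutant is grown with each compound, and the extent to which its growth falls below that of vehicle-exposed cells is reported.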

[2] = NCI Yeast Anticancer Drug Screen. Data for the sgs1 strain (AID 173);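 note: 0% = growth of vehicle-only control cultures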; conditions: S. cerevisiae sgs1 mutant, hits give high values
Procedure, shortened: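 Relative growth inhibition, referenced to vehicle, was determined in a yeast strain with a defined alteration affecting DNA damage repair or cell cycle control after compound exposure.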

[3] = NCI Yeast Anticancer Drug Screen. Data for the mlh1 rad18 strain (AID 175); conditions: S. cerevisiae mlh1 rad18 strain growth inhibition, hits give high values
Procedure, shortened: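 In this whole-cell yeast screen, a strain with altered DNA damage repair is challenged with compound, and its growth is measured against matched vehicle-treated controls.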

[4] = NCI Yeast Anticancer Drug Screen. Data for the rad18 strain (AID 177); conditions: S. cerevisiae rad18 mutant growth inhibition, hits give high values
Procedure, shortened: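 Screen uses a yeast strain with a defined lesion in DNA damage repair; compound effect is read as loss of growth compared to untreated vehicle cultures.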

[5] = NCI Yeast Anticancer Drug Screen. Data for the rad52 strain (AID 147);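 note: 0% = growth of vehicle-treated control cultures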; conditions: S. cerevisiae rad52 mutant growth inhibition, hits give high values
Procedure, shortened: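 Measured: yeast growth inhibition. System: strain with a defined DNA damage repair alteration. Reference: vehicle-treated control cultures.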

[6] = NCI Yeast Anticancer Drug Screen. Data for the rad50EPP+ strain (AID 151);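 note: 0% = growth of vehicle-treated control cultures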; conditions: S. cerevisiae rad50 mutant strain, hits give high values
Procedure, shortened: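 One strain with a rad50 alteration (rad50EPP+) was compound-treated, its growth then compared to that of vehicle controls.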

[7] = NCI Yeast Anticancer Drug Screen. Data for the mgt1 strain (AID 153); conditions: S. cerevisiae mgt1 mutant growth inhibition, hits give high values
Procedure, shortened: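 After exposure of the mgt1 yeast mutant to compound, growth was measured and reported as inhibition compared with vehicle controls.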

[8] = NCI Yeast Anticancer Drug Screen. Data for the rad50 strain (AID 155);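 note: 0% = growth of vehicle-only cultures of the same strain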; conditions: S. cerevisiae rad50 strain growth inhibition, hits give high values
Procedure, shortened: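 Vehicle-treated cultures provide the reference for the growth inhibition reported for compound-exposed, repair-deficient yeast.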

[9] = NCI Yeast Anticancer Drug Screen. Data for the mec2-1 strain (AID 157); conditions: S. cerevisiae mec2-1 strain, hits give high values
Procedure, shortened: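 Test agents were screened against the mec2-1 yeast strain, with defined DNA repair or cell cycle alteration. Growth was scored as inhibition against vehicle-only controls.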

[10] = NCI Yeast Anticancer Drug Screen. Data for the rad14 strain (AID 159);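 note: 0% = growth of vehicle-treated control cultures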; conditions: S. cerevisiae rad14 strain growth inhibition, hits give high values
Procedure, shortened: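 Inhibition of growth is reported for a repair-deficient yeast mutant following compound treatment, calculated relative to cultures that received vehicle.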

[11] = NCI Yeast Anticancer Drug Screen. Data for the sgs1 mgt1 strain (AID 161);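 note: 0% = growth of cultures given vehicle only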; conditions: S. cerevisiae sgs1 mgt1 strain, hits give high values
Procedure, shortened: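 Test agents were incubated with a DNA-repair-mutant yeast strain. Growth was then read and compared against vehicle-treated controls.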

[12] = NCI Yeast Anticancer Drug Screen. Data for the CLN2oe strain (AID 163);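 note: 0% = growth of vehicle-only control cultures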; conditions: S. cerevisiae CLN2oe strain, hits give high values
Procedure, shortened: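 Here, growth inhibition in a cell-cycle-altered yeast strain after compound exposure was quantified against vehicle control growth.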

[13] = NCI Yeast Anticancer Drug Screen. Data for the cln2 rad14 strain (AID 165);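 note: 0% = growth equal to vehicle treated cultures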; conditions: S. cerevisiae cln2 rad14 strain, hits give high values
Procedure, shortened: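 Growth of compound-exposed yeast (cln2 rad14 genotype) measured and expressed as inhibition relative to vehicle.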

[14] = NCI Yeast Anticancer Drug Screen. Data for the bub3 strain (AID 167); conditions: S. cerevisiae bub3 mutant strain, hits give high values
Procedure, shortened: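 Mutant yeast screening strain plus compound; vehicle-treated cultures serve as the 0% inhibition reference.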

[15] = NCI Yeast Anticancer Drug Screen. Data for the wt2 strain (AID 169); conditions: S. cerevisiae wt2 strain growth inhibition, hits give high values
Procedure, shortened: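 Genetically defined yeast strains from a DNA-repair/cell-cycle panel were used. Compound-exposed yeast growth was measured, and the inhibition was calculated relative to vehicle treatment.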

[16] = NCI Yeast Anticancer Drug Screen. Data for the wt1 strain (AID 149);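 note: 0% = growth of vehicle-treated wt1 cultures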; conditions: S. cerevisiae wt1 strain (SPY 50644) growth inhibition, hits give high values
Procedure, shortened: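 Each compound is tested on wt1 yeast and the loss of growth versus vehicle gives the inhibition value.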

[17] = at 5.0 µM (retest, dose inferred, filed as 0.5)
[18] = at 50.0 µM (retest, dose inferred, filed as 5.0)

Measured: growth inhibition

CSC(=S)N/N=C(\C)c1cccc(C)n1
active: [1]; at 100.0 µM 99% | [2]; at 100.0 µM 99% | [3]; [18] 99% | [3]; at 50.0 µM 99.2% | [4]; at 33.0 µM 75% | [4]; at 100.0 µM 96%
inactive: [1]; at 1.2 µM -11% | [1]; at 3.7 µM -1% | [1]; at 11.0 µM -6% | [1]; at 33.0 µM 29% | [2]; at 1.2 µM -3% | [2]; at 3.7 µM -5% | [2]; at 11.0 µM -4% | [2]; at 33.0 µM 57% | [3]; [17] 20% | [4]; at 1.2 µM -5% | [4]; at 3.7 µM -5% | [4]; at 11.0 µM 10%

O=C([O][Sn]([O]C(=O)c1ccccc1)([c]1ccccc1)[c]1ccccc1)c1ccccc1
inactive: [5]; at 1.2 µM 23% | [5]; at 3.7 µM 21% | [5]; at 11.0 µM 22% | [5]; at 33.0 µM 46% | [6]; at 1.2 µM 30% | [6]; at 3.7 µM 18% | [6]; at 11.0 µM 24% | [6]; at 33.0 µM 21% | [6]; at 100.0 µM 18% | [7]; at 1.2 µM 1% | [7]; at 3.7 µM 14% | [7]; at 11.0 µM 20% | [7]; at 33.0 µM 43% | [8]; at 1.2 µM 20% | [8]; at 3.7 µM 30% | [8]; [17] 4% | [8]; at 11.0 µM 27% | [8]; at 33.0 µM 40% | [8]; [18] 26% | [8]; at 50.0 µM 68.5% | [9]; at 1.2 µM 21% | [9]; at 3.7 µM 16% | [9]; [17] 12% | [9]; at 11.0 µM 16% | [9]; at 33.0 µM 37% | [9]; [18] 52% | [10]; at 1.2 µM 32% | [10]; at 3.7 µM 23% | [10]; at 11.0 µM 30% | [10]; at 33.0 µM 35% | [11]; [17] -11% | [11]; at 50.0 µM 56.4% | [12]; at 1.2 µM 15% | [12]; at 3.7 µM 16% | [12]; at 11.0 µM 10% | [12]; at 33.0 µM 23% | [12]; at 100.0 µM 57% | [13]; [17] -1% | [13]; at 50.0 µM 60% | [14]; at 1.2 µM 8% | [14]; at 3.7 µM 2% | [14]; [17] -14% | [14]; at 11.0 µM 10% | [14]; at 33.0 µM 30% | [14]; at 50.0 µM 58.5% | [15]; at 1.2 µM 8% | [15]; at 3.7 µM 1% | [15]; at 11.0 µM 20% | [1]; at 1.2 µM 1% | [1]; at 3.7 µM 14% | [1]; at 11.0 µM 20% | [1]; at 33.0 µM 43% | [2]; at 1.2 µM 28% | [2]; at 3.7 µM 26% | [2]; at 11.0 µM 30% | [2]; at 33.0 µM 45% | [3]; [17] 11% | [3]; at 50.0 µM 50.1% | [4]; at 1.2 µM 0% | [4]; at 3.7 µM -4% | [4]; at 11.0 µM -2% | [4]; at 33.0 µM 43%
active: [5]; at 100.0 µM 81% | [7]; at 100.0 µM 86% | [8]; at 100.0 µM 88% | [9]; at 50.0 µM 76.8% | [9]; at 100.0 µM 87% | [10]; at 100.0 µM 82% | [11]; [18] 73% | [13]; [18] 77% | [14]; [18] 87% | [14]; at 100.0 µM 83% | [15]; at 33.0 µM 81% | [15]; at 100.0 µM 97% | [1]; at 100.0 µM 86% | [2]; at 100.0 µM 84% | [3]; [18] 76% | [4]; at 100.0 µM 88%

O=[N+]([O-])/C=C/c1ccc2ccccc2c1
active: [5]; at 3.7 µM 72% | [5]; at 11.0 µM 100% | [5]; at 33.0 µM 100% | [5]; at 100.0 µM 99% | [16]; at 11.0 µM 99% | [16]; at 33.0 µM 100% | [16]; at 100.0 µM 100% | [7]; at 11.0 µM 100% | [7]; at 33.0 µM 100% | [7]; at 100.0 µM 99% | [8]; at 3.7 µM 95% | [8]; at 11.0 µM 100% | [8]; at 33.0 µM 100% | [8]; [18] 90% | [8]; at 50.0 µM 99.1% | [8]; at 100.0 µM 99% | [9]; at 3.7 µM 89% | [9]; at 11.0 µM 100% | [9]; at 33.0 µM 100% | [9]; [18] 96% | [9]; at 50.0 µM 99.2% | [9]; at 100.0 µM 97% | [11]; [18] 95% | [11]; at 50.0 µM 99.3% | [12]; at 11.0 µM 99% | [12]; at 33.0 µM 99% | [12]; at 100.0 µM 99% | [13]; [17] 98% | [13]; [18] 93% | [13]; at 50.0 µM 98.2% | [14]; [17] 98% | [14]; at 11.0 µM 99% | [14]; at 33.0 µM 99% | [14]; [18] 94% | [14]; at 50.0 µM 98.8% | [14]; at 100.0 µM 99% | [15]; at 11.0 µM 100% | [15]; at 33.0 µM 100% | [15]; at 100.0 µM 99% | [1]; at 11.0 µM 100% | [1]; at 33.0 µM 100% | [1]; at 100.0 µM 100% | [2]; at 3.7 µM 98% | [2]; at 11.0 µM 100% | [2]; at 33.0 µM 100% | [2]; at 100.0 µM 100% | [3]; [18] 93% | [3]; at 50.0 µM 98.8% | [4]; at 11.0 µM 99% | [4]; at 33.0 µM 100% | [4]; at 100.0 µM 99%
inactive: [5]; at 1.2 µM 28% | [16]; at 1.2 µM -1% | [16]; at 3.7 µM 7% | [7]; at 1.2 µM -1% | [7]; at 3.7 µM 61% | [8]; at 1.2 µM 33% | [8]; [17] 1% | [9]; at 1.2 µM 2% | [9]; [17] 33% | [11]; [17] -35% | [12]; at 1.2 µM 4% | [12]; at 3.7 µM 53% | [14]; at 1.2 µM 6% | [14]; at 3.7 µM 61% | [15]; at 1.2 µM -5% | [15]; at 3.7 µM 18% | [1]; at 1.2 µM 1% | [1]; at 3.7 µM 38% | [2]; at 1.2 µM 23% | [3]; [17] -256% | [4]; at 1.2 µM 6% | [4]; at 3.7 µM 48%
